The panel holds about 83,000 compounds, 20% with a hit somewhere; the sample as a whole holds those more often.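 Step 1: grow cells in 96-well plates. Step 2: add test compound at a single concentration. Step 3: incubate 48 h. Step 4: record percent growth.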 Unmarked numbers belong to inactive results. Active and inactive are the calls of the source. The calls were made as follows: active = growth percent below 10; inactive = the rest.

In one test the test system is UO-31 renal. As to the kind of experiment: NCI-60 one-dose screen, 48 h (100 = growth as untreated, 0 = no growth, -100 = all killed). Particulars: 10 µM unless noted.
Take `COc1cc2c(-c3nc4cc(Cl)c(F)cc4s3)cc(=O)oc2c(C)c1OC`: the growth is -94.4% (active).

In the case of `COc1cc(C2=NN(C(C)=O)C(c3ccc(OC(C)=O)cc3OC(C)=O)O2)c(OC(C)=O)c2ccccc12` (configuration not stated), the growth was 5.38% (active).

In the case of `O=C(/C(=C/c1cccc([N+](=O)[O-])c1)c1ccccc1)c1ccccc1`, the growth is 48.8%.

In the case of `CC1(C)OC(=O)C(=Cc2ccccc2Br)C(=O)O1`, the growth was 92.2%.

On to `c1ccc(-c2nnc(Nc3nnc(-c4ccccc4)s3)s2)cc1`, for which the growth is 82.5%.

For the molecule `COc1cc(/C=C/C(=O)Nc2ccc3c(c2)/C(=C\c2cccn2C)C(=O)N3)cc(OC)c1OC`, the growth is 28.3%.

Take `O=C(Nc1nc(-c2ccc(Cl)cc2)cs1)c1cc(O)c(O)c(O)c1`: the growth is 6.01% (active).

Take `CCCCCCOc1ccc(/C=N/NC(N)=S)cc1`: the growth is 17.8%.

Take `O=C(O)c1ccc(NC(=O)c2ccc(Nc3ccnc(C(F)(F)F)c3)cc2)cc1`: the growth is 84.5%.

On to `COc1cc(/C=C/C(=O)c2c(-c3ccc(Cl)cc3)nc3sc(C)nn23)cc(OC)c1OC`, for which the growth was 51.2%.

For `C=C1c2c(C)nn(-c3ccc(C#CCOC4OC(CO)C(O)C(O)C4O)cc3)c2N(C)C23C[C@H]1C1(C)c4c(C)nn(-c5ccc(C#CCOC6OC(CO)C(O)C(O)C6O)cc5)c4N(C)C(C)(C[C@H]12)C3` (some centres not stated), the growth is 21.1%.

Turning to `N#Cc1cccc(/C=C(/C(=O)c2ccccc2)c2ccccc2)c1`, the growth is 49.3%.

Consider `COc1cc(/C=C/C(=O)c2c(-c3ccc(F)cc3)nc3sc(C)nn23)cc(OC)c1OC`, for which the growth is 21.5%.

With `CCOc1nc(-c2ccccc2)cc2c(O)c(C(=O)n3nc(C)cc3C)[nH]c(=O)c12`, the growth was 96%.

For `O=C(Nc1nc(-c2ccccc2)cs1)c1cc(O)c(O)c(O)c1`, the growth was 24.6%.

For `Cc1cc2c(C#N)n3c(c2cc1C)C(=O)C(c1ccccc1)Oc1ccccc1-3` (configuration not stated), the growth is 14.5%.

As for `COc1cc2c(C#N)n3c(c2cc1OC)C(=O)C(c1ccccc1)Oc1ccccc1-3` (configuration not stated), the growth was 15.8%.

Take `O=C1/C(=C/c2ccc([N+](=O)[O-])o2)Oc2ccc(Br)cc21`: the growth is -18.6% (active).

Take `CCN1C(=O)c2ccc3c4c(ccc(c24)C1=O)C(=O)N(CCCNCc1ccccc1OC)C3=O`: the growth is -42.5% (active).

`O=C(/C=C/c1ccc(Cl)cc1)c1ccccc1`: the growth was 88.3%.

As for `CCOC(=O)c1c(NC(=O)C2CCCCC2C(=O)O)sc2c1CCCC2` (configuration not stated), the growth is 81.4%.

For the molecule `O=C(NCCCO)c1cc(Cl)ccc1O`, the growth is 48.1%.

As to `CN(C(=O)c1ccccc1)N(C)C(=O)c1ccccc1`, the growth was 93.2%.

`CCC1(c2ccccc2)Oc2ccccc2-n2c(C#N)c3ccccc3c2C1=O` (configuration not stated): the growth is 86.6%.

On to `Clc1cccc(Cc2cn3cc(-c4ccccc4)nc3s2)c1`, for which the growth was 49.7%.

`CCN(CC)c1ccc(C(O)C2=CC(=O)c3ccccc3C2=O)cc1` (configuration not stated): the growth is 22.7%.

Regarding `COc1ccc(-c2noc(N)c2-c2cc(OC)c3c(c2)OCO3)cc1`, the growth is 52.2%.

Consider `N#Cc1c2ccccc2c2n1-c1ccccc1OC(c1ccccc1)C2=O` (configuration not stated), for which the growth was 11.2%.

Consider `O=C(OCCBr)c1ccc(Cl)c([N+](=O)[O-])c1`, for which the growth is 88.9%.

With `COc1ccc(-c2csc(NC(=O)c3cc(O)c(O)c(O)c3)n2)cc1`, the growth is 30.3%.

A further test has as its system TK-10 renal. The test is described as above. Particulars: 10 µM unless noted.
In the case of `Cc1ccc2c(c1)O/C(=C\c1ccc([N+](=O)[O-])o1)C2=O`, the growth was -32.7% (active).

In the case of `c1ccc(-c2nnc(Nc3nnc(-c4ccccc4)s3)s2)cc1`, the growth is 142%.

As for `CCCCCCOc1ccc(/C=N/NC(N)=S)cc1`, the growth was 54.3%.

With `COc1ccc(-c2csc(NC(=O)c3cc(OC)c(OC)c(OC)c3)n2)cc1`, the growth was 117%.

Regarding `COc1cc(/C=C2\CCC/C(=C\c3ccc(OCC4CO4)c(OC)c3)C2=O)ccc1OCC1CO1` (configuration not stated), the growth was 58.5%.

As to `O=C1/C(=C/c2ccc([N+](=O)[O-])o2)Oc2ccc(Br)cc21`, the growth is -28.5% (active).

As to `c1cnc2n[nH]c(Nc3ncnc4c3sc3ncccc34)c2c1`, the growth is 103%.

Regarding `O=C(NCCCO)c1cc(Cl)ccc1O`, the growth is 24.9%.

For `CN(C(=O)c1ccccc1)N(C)C(=O)c1ccccc1`, the growth is 105%.

`Clc1cccc(Cc2cn3cc(-c4ccccc4)nc3s2)c1`: the growth was 69.2%.

As for `CCN(CC)c1ccc(C(O)C2=CC(=O)c3ccccc3C2=O)cc1` (configuration not stated), the growth was -31.4% (active).

As for `COc1ccc(-c2noc(N)c2-c2cc(OC)c3c(c2)OCO3)cc1`, the growth was 39%.

Turning to `O=C(OCCBr)c1ccc(Cl)c([N+](=O)[O-])c1`, the growth is 106%.

Consider `O=C1NCN(c2ccccc2)C12CCN(CCCC(c1ccc(F)cc1)c1ccc(F)cc1)CC2`, for which the growth is 66.1%.

The subject of a further test is ACHN renal. The test is described as above. To be noted: 10 µM unless noted.
Turning to `COc1cc2c(-c3nc4cc(Cl)c(F)cc4s3)cc(=O)oc2c(C)c1OC`, the growth was -83.8% (active).

With `COc1cc(C2=NN(C(C)=O)C(c3ccc(OC(C)=O)cc3OC(C)=O)O2)c(OC(C)=O)c2ccccc12` (configuration not stated), the growth is 16.3%.

For `Cc1ccc2c(c1)O/C(=C\c1ccc([N+](=O)[O-])o1)C2=O`, the growth is 1.36% (active).

With `O=C(/C(=C/c1cccc([N+](=O)[O-])c1)c1ccccc1)c1ccccc1`, the growth is 40.1%.

With `CC1(C)OC(=O)C(=Cc2ccccc2Br)C(=O)O1`, the growth is 102%.

Consider `c1ccc(-c2nnc(Nc3nnc(-c4ccccc4)s3)s2)cc1`, for which the growth was 96%.

For `COc1cc(/C=C/C(=O)Nc2ccc3c(c2)/C(=C\c2cccn2C)C(=O)N3)cc(OC)c1OC`, the growth was 54.9%.

Take `O=C(Nc1nc(-c2ccc(Cl)cc2)cs1)c1cc(O)c(O)c(O)c1`: the growth is 15.9%.

For the molecule `CCCCCCOc1ccc(/C=N/NC(N)=S)cc1`, the growth was 61.6%.

For `COc1ccc(-c2csc(NC(=O)c3cc(OC)c(OC)c(OC)c3)n2)cc1`, the growth is 107%.

Regarding `O=C(O)c1ccc(NC(=O)c2ccc(Nc3ccnc(C(F)(F)F)c3)cc2)cc1`, the growth was 98.9%.

As for `COc1cc(/C=C2\CCC/C(=C\c3ccc(OCC4CO4)c(OC)c3)C2=O)ccc1OCC1CO1` (configuration not stated), the growth is 30.2%.

For `COc1cc(/C=C/C(=O)c2c(-c3ccc(Cl)cc3)nc3sc(C)nn23)cc(OC)c1OC`, the growth was 73.8%.

As for `C=C1c2c(C)nn(-c3ccc(C#CCOC4OC(CO)C(O)C(O)C4O)cc3)c2N(C)C23C[C@H]1C1(C)c4c(C)nn(-c5ccc(C#CCOC6OC(CO)C(O)C(O)C6O)cc5)c4N(C)C(C)(C[C@H]12)C3` (some centres not stated), the growth was 27.7%.

Regarding `O=C(/C(=C/c1ccc([N+](=O)[O-])cc1)c1ccccc1)c1ccccc1`, the growth is 40.9%.

For `N#Cc1cccc(/C=C(/C(=O)c2ccccc2)c2ccccc2)c1`, the growth is 45%.

Take `COc1cc(/C=C/C(=O)c2c(-c3ccc(F)cc3)nc3sc(C)nn23)cc(OC)c1OC`: the growth is 24.6%.

Turning to `CCOc1nc(-c2ccccc2)cc2c(O)c(C(=O)n3nc(C)cc3C)[nH]c(=O)c12`, the growth was 100%.

Regarding `COc1ccc(/C=C(\C#N)c2ccccc2)cc1`, the growth is 97.3%.

For `O=C(Nc1nc(-c2ccccc2)cs1)c1cc(O)c(O)c(O)c1`, the growth is 40.3%.

As for `Cc1cc2c(C#N)n3c(c2cc1C)C(=O)C(c1ccccc1)Oc1ccccc1-3` (configuration not stated), the growth is 32.6%.

Take `CCOC(=O)/C(=C/c1ccccc1)C(=O)c1ccccc1`: the growth was 70.5%.

Take `COc1cc2c(C#N)n3c(c2cc1OC)C(=O)C(c1ccccc1)Oc1ccccc1-3` (configuration not stated): the growth is 54.3%.

As to `O=C1/C(=C/c2ccc([N+](=O)[O-])o2)Oc2ccc(Br)cc21`, the growth was 1.25% (active).

`c1cnc2n[nH]c(Nc3ncnc4c3sc3ncccc34)c2c1`: the growth was 97.8%.

For `CCN1C(=O)c2ccc3c4c(ccc(c24)C1=O)C(=O)N(CCCNCc1ccccc1OC)C3=O`, the growth was -67.1% (active).

On to `O=C(/C=C/c1ccc(Cl)cc1)c1ccccc1`, for which the growth was 110%.

In the case of `CCOC(=O)c1c(NC(=O)C2CCCCC2C(=O)O)sc2c1CCCC2` (configuration not stated), the growth is 98.2%.

As for `O=C(NCCCO)c1cc(Cl)ccc1O`, the growth was 14.6%.

Regarding `CN(C(=O)c1ccccc1)N(C)C(=O)c1ccccc1`, the growth is 106%.

On to `CCC1(c2ccccc2)Oc2ccccc2-n2c(C#N)c3ccccc3c2C1=O` (configuration not stated), for which the growth is 96.5%.

For the molecule `Clc1cccc(Cc2cn3cc(-c4ccccc4)nc3s2)c1`, the growth was 27.9%.

Consider `CCN(CC)c1ccc(C(O)C2=CC(=O)c3ccccc3C2=O)cc1` (configuration not stated), for which the growth is -58.8% (active).

For `COc1ccc(-c2noc(N)c2-c2cc(OC)c3c(c2)OCO3)cc1`, the growth is 40.8%.

Take `N#Cc1c2ccccc2c2n1-c1ccccc1OC(c1ccccc1)C2=O` (configuration not stated): the growth is 29%.

Regarding `O=C(OCCBr)c1ccc(Cl)c([N+](=O)[O-])c1`, the growth is 104%.

Regarding `O=C1NCN(c2ccccc2)C12CCN(CCCC(c1ccc(F)cc1)c1ccc(F)cc1)CC2`, the growth was 61.7%.

For `COc1ccc(-c2csc(NC(=O)c3cc(O)c(O)c(O)c3)n2)cc1`, the growth was 36%.

The values are drawn from PubChem BioAssay (NCI).
